Source: paper PMC5540273 (PLoS ONE, 2017)

Test system: T1, YANK3
T1 construct: gene STK32C
Details: concentration: 1 μM, replicates: in singlicate; n = 1
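Further: KINOMEscan kinase panel screen.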

Question: For `Cl.c1ccc(-c2ccc3c(Nc4ccc5[nH]ccc5c4)ccnc3c2)nc1` [GW440138], which “%Inh” value is on record?
Answer: Its value is 0%.

Question: `Fc1ccc(-c2ncn(C3CCNCC3)c2-c2ccnc(Oc3ccc(-c4ccccc4)cc3)n2)cc1` [SB-245391] was tested. Which “%Inh” value did it give?
Answer: Its value is 86%.

Question: With `O=C(Nc1cccc(Oc2ccc3nc(NC(=O)C4CC4)cn3n2)c1)c1ccccc1C(F)(F)F` as the compound, how does the “%Inh” value read?
Answer: The value was 0%.

Question: Which “%Inh” value does the source give for `COc1cccc(C2=C(Nc3ccc(Cl)c(C(=O)O)c3)C(=O)NC2=O)c1` [SB-390769] here?
Answer: Its value is 0%.

Question: Which “%Inh” value does the source give for `Cc1ccc(C(=O)Nc2ccc(Nc3ccnc4cc(-c5nccs5)ccc34)cc2O)cc1.Cl` [GW494702] here?
Answer: The value was 11%.

Question: With `Cc1ccc(C)c(NC(=O)NC2CCN(c3ccnc(Nc4ccc(F)cc4)n3)C2)c1` (stereo not shown) [GSK1379720] as the compound, how does the “%Inh” value read?
Answer: The value was 28%.

Question: For `COc1ccc(-c2coc3ccc(-c4nnc(SCc5ccc(OC)c(C(F)(F)F)c5)o4)cc23)cc1`, which “%Inh” value is on record?
Answer: Its value is 0%.

Question: For `COc1cc(Nc2ncc3c(C)nc(-c4cc5ccccc5[nH]4)n3n2)cc(OC)c1OC` [GW869516], which “%Inh” value is on record?
Answer: The value was 0%.

Question: Which “%Inh” value does the source give for `O=C(NC1CCN(c2ccnc(Nc3ccc(F)cc3)n2)C1)c1cc2ccccc2s1` (stereo not shown) [GSK1379716] here?
Answer: Its value is 29%.

Question: With `Cn1cc(-c2ccc3c(c2)CCN3C(=O)Cc2cccc(Cl)c2)c2c(N)ncnc21` [GSK2606590] as the compound, how does the “%Inh” value read?
Answer: Its value is 21%.

Question: `COC(=O)Nc1nc2ccc(Oc3ccc(NC(=O)Nc4cc(C(F)(F)F)ccc4F)cc3)cc2n1C.Cl` [GW692089] was tested. Which “%Inh” value did it give?
Answer: Its value is 0%.

Question: For `O=C(O)C(F)(F)F.O=C(O)C(F)(F)F.O=c1[nH]ccc2nc(N[C@@H]3CCCNC3)nc(Nc3ccc(S(=O)(=O)N4CCOCC4)cc3)c12` [GSK2177277], which “%Inh” value is on record?
Answer: The value was 74%.

Question: Which “%Inh” value does the source give for `CCn1c(-c2nonc2N)nc2c(C#CC(C)(C)O)ncc(OCCCCN)c21.O=C(O)C(F)(F)F.O=C(O)C(F)(F)F` [GSK507274] here?
Answer: The value was 24%.

Test system: T2, YES
T2 construct: gene YES1
Details: concentration: 1 μM, replicates: in singlicate; n = 1

Question: For `CN1CCN(Cc2cccc(-c3ccc4c(Nc5ccc(Oc6ccccc6)cc5)ccnc4c3)c2)CC1` [GW578342], which “%Inh” value is on record?
Answer: Its value is 88%.

Question: For `O=C(Nc1ccccc1F)NC1CCN(c2ccnc(Nc3ccc(F)cc3)n2)CC1` [GSK1379800], which “%Inh” value is on record?
Answer: The value was 4%.

Question: Which “%Inh” value does the source give for `Cl.c1ccc(-c2ccc3c(Nc4ccc5[nH]ncc5c4)ccnc3c2)nc1` [GW440137] here?
Answer: The value was 14%.

Question: For `CCn1c(-c2nonc2N)nc2c(C#CC(C)(C)O)nc(OC[C@H](N)c3ccccc3)cc21` [GSK943949], which “%Inh” value is on record?
Answer: The value was 19%.

Question: How did the “%Inh” value turn out when `O=C(Nc1cccc(-c2nn3ccccc3c2-c2ccnc(Nc3cccc(C(F)(F)F)c3)n2)c1)c1c(F)cccc1F` [GSK292658] was run?
Answer: The value was 95.2%.

Question: `Cn1cc(-c2ccc3c(c2)CCN3C(=O)Cc2cccc(F)c2)c2c(N)ncnc21` [GSK2603358] was tested. Which “%Inh” value did it give?
Answer: Its value is 22%.

Question: With `COc1cc(Nc2nccc(N3CCC(NC(=O)c4cc5ccccc5s4)C3)n2)cc(OC)c1OC` (stereo not shown) [GSK1379760] as the compound, how does the “%Inh” value read?
Answer: Its value is 8%.

Question: `COCCOCCOc1cc2ncc3c4ccc(C#N)cc4[nH]c3c2cc1OC` was tested. Which “%Inh” value did it give?
Answer: Its value is 13%.

Question: How did the “%Inh” value turn out when `Cl.Cl.NCC(NC(=O)c1cc(-c2ccccc2)c(-c2ccnc3[nH]ccc23)s1)c1ccccc1` (stereo not shown) [GSK1321561] was run?
Answer: Its value is 41%.

Question: With `COc1cc(Nc2nccc(-c3c(-c4cccc(NC(=O)c5c(F)cccc5F)c4)nn4ncccc34)n2)cc(OC)c1OC` [GSK327238] as the compound, how does the “%Inh” value read?
Answer: The value was 100%.

Question: `CN(C)S(=O)(=O)c1cc(-c2ccc3nccc(-c4cccc(S(N)(=O)=O)c4)c3c2)cnc1N` [GSK1669921] was tested. Which “%Inh” value did it give?
Answer: The value was 1%.

Question: `Cl.Cl.NCC(NCc1ccc(-c2ccnc3[nH]ccc23)s1)c1ccccc1` (stereo not shown) [GSK1321565] was tested. Which “%Inh” value did it give?
Answer: Its value is 0%.

Question: `Cc1ccc(S(=O)(=O)Nc2ccc(Nc3nccc(Nc4cccc5[nH]ncc45)n3)cc2)cc1` [GSK581271] was tested. Which “%Inh” value did it give?
Answer: Its value is 30%.

Question: With `CC(=O)Nc1nc2cnc(Nc3cc(NC(=O)c4cccc(C5(C#N)CC5)c4Cl)ccc3C)nc2s1` as the compound, how does the “%Inh” value read?
Answer: The value was 82%.

Question: For `CNC(=O)c1ccccc1Nc1nc(Nc2ccc(N3CCOCC3)cc2)ncc1Cl.Cl` [GSK1576028], which “%Inh” value is on record?
Answer: Its value is 98.7%.

Question: How did the “%Inh” value turn out when `Cc1ccc(C(=O)N2CC[C@@H](O)C2)cc1-n1c(C)cc(OCc2ccc(F)cc2F)c(Br)c1=O` was run?
Answer: The value was 20%.

Question: Which “%Inh” value does the source give for `COc1ccc(Nc2nccc(N3CCC(NC(=O)Nc4cccc(OC)c4)C3)n2)cc1` (stereo not shown) [GSK1379742] here?
Answer: Its value is 0%.

Question: How did the “%Inh” value turn out when `Cl.Cl.NCC(C(=O)Nc1cc(Br)c(-c2ccnc3[nH]ccc23)s1)c1ccccc1` (stereo not shown) [GSK1269851] was run?
Answer: The value was 7%.
